For some of these results: Entries with a potency or affinity are not part of this list.
What was measured:
Design in all cases: scale not given: direction of the effect not stated beside the values
[1] = target: Protein translocase subunit SecA (Escherichia coli (strain K12)) (UniProt P10408); test: Assay to Identify E. coli SecA ATPase Inhibitors; type: functional; conditions: 30 µM
[2] = target: T1, Ubiquitin-activating enzyme e1, putative (Leishmania donovani (strain BPK282A1)) (UniProt E9BSI1); test: Leishmania donovani Ubiquitin Activating Enzyme (LdE1); type: functional; conditions: 30 µM
T1 sequence (whole entry): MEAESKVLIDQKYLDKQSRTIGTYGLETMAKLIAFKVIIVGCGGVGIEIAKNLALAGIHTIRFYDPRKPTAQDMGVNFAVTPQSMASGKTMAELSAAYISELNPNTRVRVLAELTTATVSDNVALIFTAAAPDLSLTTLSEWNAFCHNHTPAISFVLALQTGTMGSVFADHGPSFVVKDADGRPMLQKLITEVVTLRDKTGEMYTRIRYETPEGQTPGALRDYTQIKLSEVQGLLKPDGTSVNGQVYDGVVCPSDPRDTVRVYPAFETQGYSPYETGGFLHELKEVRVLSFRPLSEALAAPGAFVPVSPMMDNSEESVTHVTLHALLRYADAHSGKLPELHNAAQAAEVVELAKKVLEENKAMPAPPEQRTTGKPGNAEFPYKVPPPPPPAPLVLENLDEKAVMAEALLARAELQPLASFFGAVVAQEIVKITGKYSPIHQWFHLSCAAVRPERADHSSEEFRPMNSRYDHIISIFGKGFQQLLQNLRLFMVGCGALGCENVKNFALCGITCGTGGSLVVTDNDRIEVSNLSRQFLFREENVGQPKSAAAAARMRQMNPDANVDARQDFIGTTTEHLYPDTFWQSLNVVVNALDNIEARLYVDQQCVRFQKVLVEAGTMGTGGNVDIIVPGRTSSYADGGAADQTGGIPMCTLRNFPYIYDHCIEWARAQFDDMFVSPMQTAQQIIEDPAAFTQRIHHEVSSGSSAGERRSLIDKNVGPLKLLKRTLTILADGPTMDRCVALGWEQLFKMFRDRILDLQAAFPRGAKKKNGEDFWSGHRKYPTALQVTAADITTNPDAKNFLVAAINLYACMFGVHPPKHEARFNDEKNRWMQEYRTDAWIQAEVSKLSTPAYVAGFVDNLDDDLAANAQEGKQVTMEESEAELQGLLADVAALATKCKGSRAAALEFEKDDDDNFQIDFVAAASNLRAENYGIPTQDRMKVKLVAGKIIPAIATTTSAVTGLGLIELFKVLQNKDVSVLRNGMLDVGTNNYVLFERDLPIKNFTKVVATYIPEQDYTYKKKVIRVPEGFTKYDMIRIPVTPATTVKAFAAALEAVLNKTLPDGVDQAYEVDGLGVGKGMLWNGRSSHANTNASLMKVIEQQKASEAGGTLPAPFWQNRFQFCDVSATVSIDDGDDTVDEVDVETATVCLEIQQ

[3] = target: AMP-activated protein kinase, AMPK (Homo sapiens) (UniProt P54646+O43741+P54619+Q9UGJ0+Q9Y478+Q13131+Q9UGI9); test: AMP-dependent Kinase enzyme assay. An in vitro enzyme assay that detects ADP turnover that is directly proportional to AMPK activity. This uses naive AMPK that is activated during the assay with MK-8722; type: functional; conditions: 30 µM
[4] = target: Sialic acid-binding Ig-like lectin 9 (Homo sapiens) (UniProt Q9Y336); test: Hs-Siglec9 ALPHAscreen SOP 20170721; conditions: 10 µM
Trypanosoma cruzi = test: Trypanosoma cruzi phosphomannomutase and mannose-1-phosphate guanylyltransferase assay; type: functional; conditions: 10 µM
[5] = target: T2, Arginase-2, mitochondrial (Homo sapiens) (UniProt P78540); test: in vitro enzyme assay to detect the production of urea directly proportional to the activity of Arginase II; type: functional; conditions: 33.3 µM; also: in the data most compounds retested in dose-response had high values
T2 sequence (whole entry): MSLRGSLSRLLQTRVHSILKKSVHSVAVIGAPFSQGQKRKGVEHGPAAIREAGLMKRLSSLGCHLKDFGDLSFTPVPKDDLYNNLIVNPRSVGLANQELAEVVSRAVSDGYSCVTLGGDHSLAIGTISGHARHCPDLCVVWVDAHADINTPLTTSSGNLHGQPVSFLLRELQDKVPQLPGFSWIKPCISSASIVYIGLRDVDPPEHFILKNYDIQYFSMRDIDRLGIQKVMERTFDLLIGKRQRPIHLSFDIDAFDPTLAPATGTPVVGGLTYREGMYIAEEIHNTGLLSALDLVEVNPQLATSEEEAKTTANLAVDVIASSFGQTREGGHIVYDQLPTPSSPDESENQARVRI

[6] = target: T3, Proteasome subunit beta (Trypanosoma cruzi) (UniProt O96673); test: Trypanosoma cruzi proteasome chymotrypsin-like activity (TcProtChymo) assay.; also: in the data most compounds retested in dose-response had high values; type: functional; conditions: 9.37 µM
T3 sequence (whole entry): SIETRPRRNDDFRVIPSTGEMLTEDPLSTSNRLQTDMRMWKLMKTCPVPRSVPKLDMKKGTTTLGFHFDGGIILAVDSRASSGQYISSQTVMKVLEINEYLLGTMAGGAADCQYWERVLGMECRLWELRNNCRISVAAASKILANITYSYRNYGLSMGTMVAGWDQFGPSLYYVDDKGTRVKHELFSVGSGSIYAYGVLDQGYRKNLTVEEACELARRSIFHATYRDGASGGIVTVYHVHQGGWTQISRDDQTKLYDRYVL

Homo sapiens = species: Homo sapiens; test: To identify inhibition of the IFN signalling (Jak-Stat) pathway via expression of an eGFP reporter gene under the control of an IFN-stimulated response element (ISRE) containing MxA promoter.; type: functional; conditions: 30 µM
[7] = target: T4, Tyrosyl-tRNA synthetase, putative (Trypanosoma cruzi (strain CL Brener)) (UniProt Q4DSP6); test: Trypanosoma cruzi tyrosyl tRNA synthetase (TcYRS) _High Tyrosine SOP; type: functional; conditions: 30 µM; also: in the data most compounds retested in dose-response had high values
T4 sequence (whole entry): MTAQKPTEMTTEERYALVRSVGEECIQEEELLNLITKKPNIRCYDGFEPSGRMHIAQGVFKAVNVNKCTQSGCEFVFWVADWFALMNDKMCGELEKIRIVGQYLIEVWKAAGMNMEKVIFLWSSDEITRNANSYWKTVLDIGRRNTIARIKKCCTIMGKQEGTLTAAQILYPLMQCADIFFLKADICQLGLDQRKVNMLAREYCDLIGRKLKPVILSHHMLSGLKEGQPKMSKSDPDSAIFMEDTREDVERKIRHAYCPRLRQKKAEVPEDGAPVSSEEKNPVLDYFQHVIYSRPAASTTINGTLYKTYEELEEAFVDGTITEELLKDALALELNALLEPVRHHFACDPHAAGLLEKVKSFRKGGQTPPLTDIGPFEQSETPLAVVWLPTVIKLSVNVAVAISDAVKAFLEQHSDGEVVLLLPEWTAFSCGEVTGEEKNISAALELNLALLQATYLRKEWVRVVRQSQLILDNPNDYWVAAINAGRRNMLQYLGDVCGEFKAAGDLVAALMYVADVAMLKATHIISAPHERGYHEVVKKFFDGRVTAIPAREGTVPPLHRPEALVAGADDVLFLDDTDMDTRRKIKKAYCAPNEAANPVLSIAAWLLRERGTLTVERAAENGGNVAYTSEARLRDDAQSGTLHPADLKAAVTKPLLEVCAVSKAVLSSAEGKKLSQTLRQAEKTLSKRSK

[8] = target: T4, Tyrosyl-tRNA synthetase, putative (Trypanosoma cruzi (strain CL Brener)); test: Trypanosoma cruzi tyrosyl tRNA synthetase (TcYRS) SOP; type: functional; conditions: 30 µM
[9] = target: Chromo domain-containing protein 1 (Saccharomyces cerevisiae (strain ATCC 204508 / S288c) (Baker's yeast)) (UniProt P32657); test: ScCHD-1 Enzyme Inhibition Assay; type: functional; conditions: 30 µM; also: in the data most compounds retested in dose-response had high values
Chromo domain-containing protein 1 (Saccharomyces cerevisiae (strain ATCC 204508 / S288c) (Baker's yeast)), sequence (P32657 whole entry, the tested form may be a part): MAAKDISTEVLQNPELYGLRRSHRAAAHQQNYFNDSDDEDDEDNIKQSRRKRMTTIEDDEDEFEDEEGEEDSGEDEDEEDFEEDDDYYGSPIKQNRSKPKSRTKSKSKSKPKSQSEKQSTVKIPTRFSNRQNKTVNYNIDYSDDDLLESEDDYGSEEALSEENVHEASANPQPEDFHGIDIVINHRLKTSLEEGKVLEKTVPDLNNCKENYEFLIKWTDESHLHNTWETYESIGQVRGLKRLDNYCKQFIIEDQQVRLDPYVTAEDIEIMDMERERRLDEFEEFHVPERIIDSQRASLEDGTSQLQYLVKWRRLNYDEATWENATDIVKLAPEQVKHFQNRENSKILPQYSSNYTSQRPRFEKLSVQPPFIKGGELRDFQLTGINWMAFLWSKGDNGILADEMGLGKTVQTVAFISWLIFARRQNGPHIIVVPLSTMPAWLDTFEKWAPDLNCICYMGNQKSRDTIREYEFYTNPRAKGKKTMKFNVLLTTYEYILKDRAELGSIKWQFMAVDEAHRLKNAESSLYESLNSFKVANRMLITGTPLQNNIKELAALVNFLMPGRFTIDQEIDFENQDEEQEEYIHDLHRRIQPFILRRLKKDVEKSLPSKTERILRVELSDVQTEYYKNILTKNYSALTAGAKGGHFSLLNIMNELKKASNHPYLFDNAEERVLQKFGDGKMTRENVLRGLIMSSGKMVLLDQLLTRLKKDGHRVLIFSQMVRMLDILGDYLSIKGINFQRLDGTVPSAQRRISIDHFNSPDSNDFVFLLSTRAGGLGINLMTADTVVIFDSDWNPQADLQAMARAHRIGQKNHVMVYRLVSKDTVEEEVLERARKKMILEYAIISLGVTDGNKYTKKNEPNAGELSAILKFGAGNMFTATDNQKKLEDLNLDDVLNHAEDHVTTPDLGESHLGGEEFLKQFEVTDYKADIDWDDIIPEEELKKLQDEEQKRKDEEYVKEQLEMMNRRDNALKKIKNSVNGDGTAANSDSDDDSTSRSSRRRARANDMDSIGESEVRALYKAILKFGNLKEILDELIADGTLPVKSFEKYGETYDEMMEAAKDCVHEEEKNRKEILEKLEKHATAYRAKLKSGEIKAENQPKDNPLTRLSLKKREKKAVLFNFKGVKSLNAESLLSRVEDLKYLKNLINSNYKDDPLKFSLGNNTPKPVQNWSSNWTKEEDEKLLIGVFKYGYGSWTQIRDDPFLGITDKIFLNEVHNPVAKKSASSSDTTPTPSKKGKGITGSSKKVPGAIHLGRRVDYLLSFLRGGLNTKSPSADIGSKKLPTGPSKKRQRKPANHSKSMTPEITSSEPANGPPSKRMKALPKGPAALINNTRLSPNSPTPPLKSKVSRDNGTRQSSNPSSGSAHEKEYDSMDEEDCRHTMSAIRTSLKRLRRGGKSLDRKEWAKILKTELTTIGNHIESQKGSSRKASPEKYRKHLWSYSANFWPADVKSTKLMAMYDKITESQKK

Protein translocase subunit SecA (Escherichia coli (strain K12)), sequence (P10408 whole entry): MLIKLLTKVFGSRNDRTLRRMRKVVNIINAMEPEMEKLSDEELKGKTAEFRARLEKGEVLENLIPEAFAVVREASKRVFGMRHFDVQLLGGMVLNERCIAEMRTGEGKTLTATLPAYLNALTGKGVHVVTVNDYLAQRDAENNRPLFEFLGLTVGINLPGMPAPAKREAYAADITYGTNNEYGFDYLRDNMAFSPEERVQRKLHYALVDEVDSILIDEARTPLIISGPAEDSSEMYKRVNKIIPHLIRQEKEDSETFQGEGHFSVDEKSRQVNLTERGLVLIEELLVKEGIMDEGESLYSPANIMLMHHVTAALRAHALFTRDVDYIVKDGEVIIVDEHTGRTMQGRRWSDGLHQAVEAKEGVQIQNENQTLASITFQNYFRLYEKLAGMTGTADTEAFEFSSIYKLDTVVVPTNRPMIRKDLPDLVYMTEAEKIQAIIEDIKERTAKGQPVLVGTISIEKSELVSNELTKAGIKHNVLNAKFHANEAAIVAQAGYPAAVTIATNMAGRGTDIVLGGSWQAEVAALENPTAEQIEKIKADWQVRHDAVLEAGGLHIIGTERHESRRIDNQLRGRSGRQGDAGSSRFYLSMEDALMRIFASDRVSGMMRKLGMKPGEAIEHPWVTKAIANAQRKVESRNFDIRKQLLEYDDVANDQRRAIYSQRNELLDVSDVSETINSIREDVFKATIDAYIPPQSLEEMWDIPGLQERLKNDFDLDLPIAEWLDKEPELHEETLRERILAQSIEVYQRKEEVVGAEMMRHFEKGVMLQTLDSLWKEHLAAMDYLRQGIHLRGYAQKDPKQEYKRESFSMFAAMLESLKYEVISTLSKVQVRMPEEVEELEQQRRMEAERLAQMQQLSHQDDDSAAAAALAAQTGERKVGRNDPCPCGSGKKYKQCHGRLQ
Sialic acid-binding Ig-like lectin 9 (Homo sapiens), sequence (Q9Y336 whole entry): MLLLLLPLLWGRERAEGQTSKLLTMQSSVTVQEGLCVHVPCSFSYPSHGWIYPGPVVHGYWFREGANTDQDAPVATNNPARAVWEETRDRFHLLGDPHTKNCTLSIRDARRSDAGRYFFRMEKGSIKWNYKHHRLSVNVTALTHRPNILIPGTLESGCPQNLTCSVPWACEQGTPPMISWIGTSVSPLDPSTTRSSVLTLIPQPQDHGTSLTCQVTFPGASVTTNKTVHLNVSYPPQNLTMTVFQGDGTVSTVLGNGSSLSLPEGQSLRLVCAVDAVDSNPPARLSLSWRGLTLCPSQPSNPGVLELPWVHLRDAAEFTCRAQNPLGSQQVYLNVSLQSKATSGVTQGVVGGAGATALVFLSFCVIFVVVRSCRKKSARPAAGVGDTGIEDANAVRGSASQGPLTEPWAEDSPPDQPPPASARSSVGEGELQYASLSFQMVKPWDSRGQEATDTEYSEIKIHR

| SMILES | Percent Effect [1] | Percent Effect [2] | Percent Effect [3] | Percent Effect [4] | Percent Effect (Trypanosoma cruzi) | Percent Effect [5] | Percent Effect [6] | Percent Effect (Homo sapiens) | Percent Effect [7] | Percent Effect [8] | Percent Effect [9] |
| --- | --- | --- | --- | --- | --- | --- | --- | --- | --- | --- | --- |
| COc1cc(N2C[C@@H]3COC[C@]3(COc3ccc(C#N)cn3)C2)ncn1 | -3.38% | 13.5% | 2.34% | 2.33% | 4.01% | 9.24% | 12.6% | 35.9% | 4.32% | 7.69% | 1.63% |
| O=C(NCCNc1ncccn1)N1CCN(Cc2cccnc2)CC1 | -10.3% | 13.5% | -7.65% | 22.9% | 10.5% | -16% | 6.13% | 2.94% | 7.39% | 23.5% | -14.1% |
| CCc1cnc(N2C[C@H]3C[C@H](C(=O)N(C)C)[C@@H](C2)O3)nc1 | -0.24% | 13.3% | 0.237% | 8.45% | 0.579% | -53.6% | 2.91% | -12.6% | 5.21% | 10% | -6.38% |
| O=C(C1COCCO1)N1CCN(Cc2ccc3c(c2)CCO3)CC1 (stereo unspecified) | -1.12% | -5.26% | -0.262% | 5.55% | 1.21% | -2.52% | -0.0846% | -4.94% | 3.45% | 3.7% | -2.12% |
| OCCn1nccc1C1CCN(CCCOc2ccc(F)cc2)CC1 | -5.89% | 0% | -3.35% | 3.53% | -0.28% | -2.88% | -3.64% | -5.47% | 9.36% | 16.1% | -0.509% |
| CNC(=O)c1cc2c(nc1NC(C)C)CCN(C(=O)NC(C)C)CC2 | -2.44% | 0% | -4.24% | -6.22% | -2.64% | -0.744% | -2.83% | -8.82% | 6.45% | 6.17% | -0.531% |
| Cc1nc(C(=O)N2CCCC(c3cccc(-n4ccnc4)n3)C2)co1 (stereo unspecified) | -7.87% | 1.35% | 2.78% | 1.23% | -5.34% | -2.55% | 10.1% | 12.6% | 0% | 1.3% | -6.74% |
| Cc1ccc(OCCNC(=O)C(C)n2cncn2)cc1 (stereo unspecified) | -1.61% | 15.2% | 7.61% | -6.9% | -9.91% | 0.38% | 11.1% | 35.3% | -1.48% | 3.8% | -3.56% |
| Cc1nc(C)n(CC2CCCN2CC(=O)Nc2ccnn2C(C)C)n1 (stereo unspecified) | 3.15% | 18.4% | 16% | -8.63% | -8.31% | 2.16% | 14% | 1.93% | 5.42% | 16.1% | -6.21% |
| CCn1cnnc1CNC(=O)N(C)Cc1ccc2c(c1)OCCO2 | -0.341% | -16.2% | -15.5% | -4.03% | 0.66% | -14.8% | 14.6% | 2.89% | 9.36% | 25.9% | -8.11% |
| CC(=O)N1CCC(CN2CCN(Cc3nccn3C)C(C)C2)CC1 (stereo unspecified) | -0.614% | 18.9% | -4.02% | -8.56% | -2.14% | 4.25% | 14.5% | 17.6% | 9.9% | 15.8% | -2.18% |

From ChEMBL document CHEMBL3988442, “University of Dundee, Small-Polar-MMV Screening Library” (2021)
